The structures appear in SMILES notation. “And” between values parts separate entries of the source, which are not always exact repeats. Identical values can stand only once. Results filed as inconclusive are left out. The source made the active and inactive calls. Unless noted, calls come from the whole dose curve; as a rule, active = well fitted curve in the direction sought with a large enough effect; inconclusive = small, poorly fitted or top-dose-only effect, or another doubt; inactive = no such curve, though single readings can be large; an effect the other way counts as inactive or inconclusive. Some results are limits rather than exact numbers.

Test [1] is described as follows: AP1 Signaling Pathway (AID 357; active = well fitted curve in either direction with a large enough effect, not every such curve was filed as active;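 note: ME-180 reporter cells stimulated with EGF at its EC50 level; % is set by controls: 0 for no effect and ±100 for the full control effect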). To be noted: ME-180 AP-1-bla reporter, EGF-induced, beta-lactamase ratio, 5 h; at 17.2 µM (top of the series). The essentials: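 A ratiometric CCF4 readout (405 nm excitation; 460 and 530 nm emission) quantified AP-1-driven beta-lactamase in ME-180 cells after 5 h with compound and EC50 EGF; AC50 values were derived for activators and inhibitors.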

A short description of test [2]: NFAT Signaling Pathway (AID 444; active = well fitted curve in either direction with a large enough effect, not every such curve was filed as active;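 note: carbachol stimulus at about its EC50 of 1 µM final; % is set by controls: 0 for no effect and ±100 for the full control effect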). To be noted: Jurkat NFAT-bla M1, carbachol, beta-lactamase ratio, 5 h; at 17.2 µM (top of the series). The procedure, abridged: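 Jurkat cells carrying an NFAT-driven β-lactamase reporter and co-transfected muscarinic M1 receptor were treated with compound plus carbachol (1 uM final, an EC50 level) for 5 h at 37 °C. CCF4 loading followed for 1 h at RT; 460/530 nm ratio gave %activity.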

Test [3] in a line: Stat Signaling Pathway (AID 446; active = well fitted curve in either direction with a large enough effect, not every such curve was filed as active;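 note: ME-180 cervical cancer cells given 40 pM IL-6 alongside compound; SIE-controlled beta-lactamase reporter measured as 460/530 nm FRET emission ratio; % is set by controls: 0 for no effect and ±100 for the full control effect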). To be noted: ME-180 (cervical carcinoma) SIE beta-lactamase reporter, IL-6 stimulated, 5 h; at 17.2 µM (top of the series). The essentials: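 Normalization used AC90 stimulation (300 pM IL-6) and AC90 inhibition (125 nM pan-JAK inhibitor at 40 pM IL-6). The underlying signal is SIE-driven beta-lactamase in ME-180 cells after 5 h IL-6 exposure with compound.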
Test [4] deals with Glucocorticoid receptor (Homo sapiens) (UniProt P04150). Description: GR-GFP Redistribution (AID 450;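 active = compounds whose dose series gives a full or clear partial fitted curve of increased nuclear translocation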; note: potency is the fitted concentration of half-maximal effect). To be noted: U2OS GR-GFP nuclear translocation, laser cytometry, 2 h.
Chain of Glucocorticoid receptor (Homo sapiens) (P04150 whole entry, looked up): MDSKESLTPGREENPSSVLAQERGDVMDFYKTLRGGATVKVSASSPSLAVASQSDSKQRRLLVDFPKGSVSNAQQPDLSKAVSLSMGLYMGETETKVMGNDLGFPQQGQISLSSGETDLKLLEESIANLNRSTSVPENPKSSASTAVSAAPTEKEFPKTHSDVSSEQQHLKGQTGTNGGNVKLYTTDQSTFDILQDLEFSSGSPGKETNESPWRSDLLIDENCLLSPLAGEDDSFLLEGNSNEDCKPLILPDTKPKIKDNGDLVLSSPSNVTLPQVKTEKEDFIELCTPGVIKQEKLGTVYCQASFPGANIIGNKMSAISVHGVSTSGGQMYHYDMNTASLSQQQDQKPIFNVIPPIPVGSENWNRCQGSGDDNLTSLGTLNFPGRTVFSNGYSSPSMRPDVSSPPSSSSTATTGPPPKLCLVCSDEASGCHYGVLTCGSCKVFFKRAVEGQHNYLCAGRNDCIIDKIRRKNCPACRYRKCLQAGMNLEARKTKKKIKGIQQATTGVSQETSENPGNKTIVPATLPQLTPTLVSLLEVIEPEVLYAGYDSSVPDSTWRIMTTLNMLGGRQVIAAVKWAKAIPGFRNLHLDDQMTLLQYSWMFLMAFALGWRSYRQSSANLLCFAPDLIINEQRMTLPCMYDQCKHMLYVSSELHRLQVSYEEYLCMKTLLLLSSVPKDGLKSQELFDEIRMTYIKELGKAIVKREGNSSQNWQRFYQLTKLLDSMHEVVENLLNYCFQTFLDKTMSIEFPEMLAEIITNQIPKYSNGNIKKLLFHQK
The target is the same in test [5]. Description: GR-EFC Redistribution (AID 451; calls by dose curve; note: potency is the fitted concentration of half-maximal effect). To be noted: CHO-K1 GR-EFC translocation, beta-gal luminescence, 2 h. The procedure, abridged:
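CHO-K1 cells stably expressing nuclear-localized β-gal enzyme acceptor and GR fused C-terminally to the enzyme donor fragment; ligand-driven nuclear translocation restores β-gal by complementation. Compounds titrated up to 46 uM final, 2 h at 37 °C; luminescence read.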

Test [6] concerns the target Mitogen-activated protein kinase 10 (Mus musculus) (UniProt Q61831). Description: JNK3 AlphaScreen Assay (AID 530; active = well fitted curve in either direction with a large enough effect, not every such curve was filed as active;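 note: kinase came from lysate of stimulated human HepG2 cells; signal reports phosphorylation of biotinylated GST-cJun 1-79 at Ser73 with 10 µM ATP; % is set by controls: 0 for no effect and ±100 for the full control effect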). The essentials: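 Phosphorylation of biotinylated GST-cJun(1-79) at Ser73 is measured by AlphaScreen proximity luminescence. Enzyme is JNK3 in HepG2 lysates activated with interleukin-1beta and tumor necrosis factor alpha; ATP is 10 uM final.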
In general terms: In Alpha technology, singlet oxygen from a donor bead excites a nearby acceptor bead.

Test [7] has as its target 3',5'-cyclic-AMP phosphodiesterase 4B (Homo sapiens) (UniProt Q07343). Description: qHTS Assay for Inhibitors of PDE-IV (AID 607; active = well fitted activation curve with a large enough effect in the main read-out, with a control signal flat, not every such curve was filed as active; note: % of control where 0% means no effect). The essentials: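 HEK293 ACTOne cells with CNG channel (1000/well), endogenous PDE4; membrane potential dye, compounds up to 22.9 uM final. Fluorescence Ex 535/Em 590; RO 20-1724 (100 uM final) as reference.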
In general terms: Quantitative high-throughput screening tests each substance at several concentrations.

The nature of test [8]: qHTS Assay for Lipid Storage Modulators (AID 1519; calls by dose curve). The following applies: Drosophila S3 cells, BODIPY lipid droplet/cell ratio, laser cytometry, cells loaded with oleic acid. The procedure, abridged:
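Cells seeded at 5,000 per well were treated with compounds over a concentration series and loaded with oleic acid (400 uM, as added). Lipid droplet fluorescence (488 nm excitation, 500-530 nm channel) was read by laser-scanning cytometry and normalized to 20 uM Triacsin C.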

For test [9], the target named is Ubiquitin carboxyl-terminal hydrolase 1 (Homo sapiens) (UniProt O94782). In words: Inhibitors of USP1/UAF1: Pilot qHTS (AID 504865).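 Note: rhodamine fluorescence freed from ubiquitin-rhodamine substrate followed over time; top concentration of the series differs between compounds; % is set by controls: 0 for no effect and ±100 for the full control effect; nearly all actives have a fitted effect of over 35% in size.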 The procedure, abridged:
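Enzyme-free wells gave the negative control, while test wells held 1nM USP1/UAF1 preincubated with compound for 15 min at room temperature. Ub-Rho at 150nM final started the reaction, and fluorescence at 480/540 nm was recorded kinetically.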

For test [10], the target named is DNA dC->dU-editing enzyme APOBEC-3G (Homo sapiens) (UniProt Q9HC16). Description: qHTS for inhibitors of Vif-A3G interactions: Validation (AID 588379). Note: 0% is about no effect. The procedure, abridged:
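Yellow fluorescence (Ex 488, Em 500-530) of Vif-coexpressing HeLa A3G-eYFP cells, scanned by Acumen cytometer, reports blocked A3G degradation. Cells plated at 700/well overnight at 37 deg C before compound addition, then a further overnight compound incubation at 37 deg C.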

Test [11] has as its system Zika virus NS2B-NS3 protease. In words: Primary screen GU AMC qHTS for Zika virus inhibitors (AID 1347154).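 Note: 0% = no-inhibitor control and -100% = no-enzyme control; nearly all actives have a fitted effect of over 70% in size.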 The essentials:
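Unlinked Zika NS2B hydrophilic domain/NS3 protease domain noncovalent complex (25 nM final) in 10 mM Tris-HCl pH 8.0, 0.01% Tween 20, with AMC peptide substrate. Fluorescence (ex 340, em 450 nm) change over 15 min, room temperature; percent inhibition fitted to 4-parameter Hill equation.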

Test [12] has as its target Rap guanine nucleotide exchange factor 3 (Homo sapiens) (UniProt O95398). Description: Confirmatory qHTS for antagonist of cAMP-regulated guanine nucleotide exchange factor 3 (EPAC1) (AID 1645880).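 Note: plate controls were DMSO only for no effect and full effect of the ATA control for full effect; nearly all actives have a fitted effect of over 55% in size.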 The essentials: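 Released BODIPY-GDP fluoresces less than Rap1-bound BODIPY-GDP; the signal is followed at 480/540 nm at 5-min intervals over 30 min, after 5 min at room temperature. Reactions contain 100 nM EPAC1, 250 nM RAP1B-BODIPY-GDP and 50 uM GDP; results are normalized to ATA and DMSO.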

For test [13] the target is unchanged. Description: Confirmatory qHTS for agonist of cAMP-regulated guanine nucleotide exchange factor 3 (EPAC1) (AID 1645881).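 Note: EPAC1 catalysed release of BODIPY-GDP from Rap1B seen as fluorescence loss; 100% = effect of cAMP agonist control; nearly all actives have a fitted effect of over 75% in size.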
The target of test [14] is Rap guanine nucleotide exchange factor 4 (Homo sapiens) (UniProt Q8WZA2). Description: Confirmatory qHTS for agonist of cAMP-regulated guanine nucleotide exchange factor 4 (EPAC2) (AID 1645884).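 Note: nucleotide exchange releases bodipy-GDP from Rap1 and this lowers its fluorescence; % is set by controls: 0 for no effect and ±100 for the full control effect; nearly all actives have a fitted effect of over 65% in size.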
Test [15] shares this target. In words: Confirmatory qHTS for antagonist of cAMP-regulated guanine nucleotide exchange factor 4 (EPAC2) (AID 1645885). Note: % is set by controls: 0 for no effect and ±100 for the full control effect; nearly all actives have a fitted effect of over 25% in size.
Test [16] concerns the target Cytochrome P450 1A2 (Homo sapiens) (UniProt P05177). Description: p450-cyp1a2 (AID 410; calls by dose curve). The essentials:
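Luminescent demethylation readout: Luciferin-ME (100uM, equal to Km) turned over by 20nM CYP1A2 for 60 min at room temperature after NADPH regeneration addition, following 10 min compound preincubation. Normalization used 57 uM furafylline as full inhibition.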

Test [17] addresses Cytochrome P450 2C19 (Homo sapiens) (UniProt P33261). In words: qHTS Assay for Inhibitors and Substrates of Cytochrome P450 2C19 (AID 899). Note: % is set by controls: 0 for no effect and ±100 for the full control effect; nearly all actives have a fitted effect of over 60% in size. The procedure, abridged: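 In 50mM KPO4, the reaction held 5nM enzyme and KM-level (10uM) Luciferin-H EGE; it ran 60 min at 37C after NADPH regeneration and a 10 min compound preincubation. Luminescence values were scaled to 57uM ketoconazole as complete inhibition.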

Setting [18] is: measured here: cell count channel max response.
Setting [19] is: measured here: lipid channel max response.

Chain of 3',5'-cyclic-AMP phosphodiesterase 4B (Homo sapiens) (Q07343 whole entry, looked up): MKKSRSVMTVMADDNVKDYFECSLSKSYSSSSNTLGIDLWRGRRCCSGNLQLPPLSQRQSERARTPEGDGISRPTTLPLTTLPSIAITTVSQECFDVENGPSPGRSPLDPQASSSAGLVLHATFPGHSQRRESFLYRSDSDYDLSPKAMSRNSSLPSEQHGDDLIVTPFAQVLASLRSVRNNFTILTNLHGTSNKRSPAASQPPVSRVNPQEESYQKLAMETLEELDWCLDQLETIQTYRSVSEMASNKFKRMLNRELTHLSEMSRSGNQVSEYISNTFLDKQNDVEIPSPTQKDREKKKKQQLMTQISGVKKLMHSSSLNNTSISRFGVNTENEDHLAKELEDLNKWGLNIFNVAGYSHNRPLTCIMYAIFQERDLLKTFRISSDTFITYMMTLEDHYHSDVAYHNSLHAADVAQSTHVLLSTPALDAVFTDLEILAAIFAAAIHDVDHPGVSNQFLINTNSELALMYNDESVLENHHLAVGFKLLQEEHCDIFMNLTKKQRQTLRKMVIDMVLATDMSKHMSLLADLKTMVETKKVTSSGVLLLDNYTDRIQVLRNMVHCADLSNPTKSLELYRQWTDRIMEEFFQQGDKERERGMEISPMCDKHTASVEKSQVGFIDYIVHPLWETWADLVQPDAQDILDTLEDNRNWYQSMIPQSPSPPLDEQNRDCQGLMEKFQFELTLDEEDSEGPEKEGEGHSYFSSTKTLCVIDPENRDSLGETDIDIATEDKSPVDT
Chain of Ubiquitin carboxyl-terminal hydrolase 1 (Homo sapiens) (O94782 whole entry, looked up): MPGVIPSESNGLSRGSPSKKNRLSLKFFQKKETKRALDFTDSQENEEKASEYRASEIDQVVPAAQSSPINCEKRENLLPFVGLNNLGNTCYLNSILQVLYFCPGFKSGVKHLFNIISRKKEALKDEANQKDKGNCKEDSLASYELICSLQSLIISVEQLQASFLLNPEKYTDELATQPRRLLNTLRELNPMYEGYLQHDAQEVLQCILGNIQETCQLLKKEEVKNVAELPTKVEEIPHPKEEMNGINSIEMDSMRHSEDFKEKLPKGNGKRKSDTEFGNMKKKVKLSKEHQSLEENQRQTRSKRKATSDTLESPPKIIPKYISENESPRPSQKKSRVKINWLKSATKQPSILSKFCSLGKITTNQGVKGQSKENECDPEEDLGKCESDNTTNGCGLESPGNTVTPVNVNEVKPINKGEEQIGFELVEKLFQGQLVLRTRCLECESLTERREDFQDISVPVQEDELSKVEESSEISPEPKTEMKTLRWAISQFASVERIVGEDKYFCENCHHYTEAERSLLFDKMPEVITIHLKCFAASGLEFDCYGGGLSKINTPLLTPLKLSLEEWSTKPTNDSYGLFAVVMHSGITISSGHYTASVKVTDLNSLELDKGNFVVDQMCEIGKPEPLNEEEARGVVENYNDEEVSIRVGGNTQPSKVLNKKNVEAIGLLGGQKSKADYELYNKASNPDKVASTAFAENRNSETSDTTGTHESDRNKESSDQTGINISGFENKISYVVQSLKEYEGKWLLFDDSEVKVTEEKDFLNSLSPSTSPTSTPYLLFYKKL
Chain of Cytochrome P450 1A2 (Homo sapiens) (P05177 whole entry, looked up): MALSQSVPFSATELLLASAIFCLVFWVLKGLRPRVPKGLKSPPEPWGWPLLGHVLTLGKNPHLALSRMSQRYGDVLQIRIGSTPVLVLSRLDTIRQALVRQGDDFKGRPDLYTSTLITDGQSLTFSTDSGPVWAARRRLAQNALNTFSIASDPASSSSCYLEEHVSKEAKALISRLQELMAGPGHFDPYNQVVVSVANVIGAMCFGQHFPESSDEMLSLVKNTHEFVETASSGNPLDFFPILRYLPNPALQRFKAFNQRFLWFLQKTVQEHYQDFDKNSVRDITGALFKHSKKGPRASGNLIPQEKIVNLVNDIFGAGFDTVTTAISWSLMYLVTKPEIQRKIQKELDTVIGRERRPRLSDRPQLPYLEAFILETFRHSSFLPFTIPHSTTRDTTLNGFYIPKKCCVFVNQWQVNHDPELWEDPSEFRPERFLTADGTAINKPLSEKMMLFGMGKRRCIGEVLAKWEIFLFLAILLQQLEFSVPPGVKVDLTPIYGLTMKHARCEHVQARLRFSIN
Chain of Rap guanine nucleotide exchange factor 3 (Homo sapiens) (O95398 whole entry, looked up): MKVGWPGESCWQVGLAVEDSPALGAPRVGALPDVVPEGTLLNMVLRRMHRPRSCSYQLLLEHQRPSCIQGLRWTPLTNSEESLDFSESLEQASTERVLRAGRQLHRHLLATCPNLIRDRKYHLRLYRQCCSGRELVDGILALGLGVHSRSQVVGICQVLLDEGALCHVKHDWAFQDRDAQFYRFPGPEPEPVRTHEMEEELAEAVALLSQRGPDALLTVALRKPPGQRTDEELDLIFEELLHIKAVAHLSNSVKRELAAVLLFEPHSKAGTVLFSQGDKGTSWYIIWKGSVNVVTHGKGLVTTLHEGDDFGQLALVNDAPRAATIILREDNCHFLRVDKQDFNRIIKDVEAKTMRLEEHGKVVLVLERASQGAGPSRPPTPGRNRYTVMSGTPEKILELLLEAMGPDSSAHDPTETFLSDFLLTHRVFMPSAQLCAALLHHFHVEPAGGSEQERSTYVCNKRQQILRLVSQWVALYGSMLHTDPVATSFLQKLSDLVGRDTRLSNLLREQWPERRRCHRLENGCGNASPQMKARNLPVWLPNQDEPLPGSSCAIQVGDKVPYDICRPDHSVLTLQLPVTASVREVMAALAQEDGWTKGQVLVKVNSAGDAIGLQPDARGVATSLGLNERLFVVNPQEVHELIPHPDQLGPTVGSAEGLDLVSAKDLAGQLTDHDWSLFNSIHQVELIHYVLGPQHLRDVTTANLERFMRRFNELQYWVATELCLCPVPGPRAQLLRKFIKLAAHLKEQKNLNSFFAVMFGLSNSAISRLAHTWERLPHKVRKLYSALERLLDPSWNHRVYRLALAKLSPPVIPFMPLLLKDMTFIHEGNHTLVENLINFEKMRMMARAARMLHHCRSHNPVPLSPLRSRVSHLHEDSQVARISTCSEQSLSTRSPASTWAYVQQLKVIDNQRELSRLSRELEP
Chain of DNA dC->dU-editing enzyme APOBEC-3G (Homo sapiens) (Q9HC16 whole entry, looked up): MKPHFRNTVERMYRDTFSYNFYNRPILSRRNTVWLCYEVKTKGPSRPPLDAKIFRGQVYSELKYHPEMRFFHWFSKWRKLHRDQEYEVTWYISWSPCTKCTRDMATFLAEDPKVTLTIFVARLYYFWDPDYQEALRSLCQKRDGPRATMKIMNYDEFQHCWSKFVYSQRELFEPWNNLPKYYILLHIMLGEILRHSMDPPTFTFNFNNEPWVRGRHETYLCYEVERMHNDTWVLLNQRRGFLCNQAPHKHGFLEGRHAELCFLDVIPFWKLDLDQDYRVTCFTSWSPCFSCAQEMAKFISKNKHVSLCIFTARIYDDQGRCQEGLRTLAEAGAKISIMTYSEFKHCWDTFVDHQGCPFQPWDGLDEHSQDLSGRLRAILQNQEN
Chain of Cytochrome P450 2C19 (Homo sapiens) (P33261 whole entry, looked up): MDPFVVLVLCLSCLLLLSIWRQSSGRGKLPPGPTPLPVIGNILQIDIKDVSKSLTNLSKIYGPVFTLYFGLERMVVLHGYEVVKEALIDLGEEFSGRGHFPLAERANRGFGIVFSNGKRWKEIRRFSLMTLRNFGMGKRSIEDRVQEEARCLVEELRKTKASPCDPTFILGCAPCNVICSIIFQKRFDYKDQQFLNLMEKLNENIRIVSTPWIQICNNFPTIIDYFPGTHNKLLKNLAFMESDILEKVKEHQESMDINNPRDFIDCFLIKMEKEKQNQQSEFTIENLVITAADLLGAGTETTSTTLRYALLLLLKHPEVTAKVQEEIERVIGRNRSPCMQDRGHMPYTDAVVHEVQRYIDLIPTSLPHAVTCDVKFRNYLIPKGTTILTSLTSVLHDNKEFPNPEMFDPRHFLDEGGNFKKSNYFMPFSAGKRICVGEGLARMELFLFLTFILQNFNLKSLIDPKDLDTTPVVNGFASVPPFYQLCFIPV

On to `CN(C)CCCSC(=N)N`, for which the activity change, negative = inhibition in [1] was 2.97% (inactive); in test [2] it was -13.3% (inactive); in [8] (at 25.7 µM (top of the series)), -2.91% (inactive); in [8] (at 57.5 µM (top of the series)), 3.5% (inactive). For the same compound, the activity, negative = inhibition in test [3] is -1.52% (inactive). The Potency was > 20.6 µM (inactive) and > 46 µM (inactive) in test [4]; > 20.6 µM (inactive) and > 46 µM (inactive) in [5]. The Potency result in [6], in [7], in [9], in test [10], in [11] and in test [12] was “inactive” each time. In addition, the Potency entry in test [15] is “inactive”. Also, the max response in [8] (setting [18]) is -7.27% and -5.75%; in test [8] (setting [19]) it was -5.95% and 13.8%. Besides, the result in test [13] and in [14] was inactive.

For `CS(=O)(=O)Nc1c(O)ccc2c1CCC[C@H]2C1=NCCN1`, the Potency entry in test [16], in test [6], in test [7], in [9], in test [10] and in test [11] was “inactive” each time. The Potency in [4] and in test [5] was > 46 µM (inactive) each time. Further, the activity change, negative = inhibition in test [8] (at 57.5 µM (top of the series)) was -4.88% (inactive). Moreover, the max response in test [8] (setting [18]) was -12.4%; in test [8] (setting [19]) it was -17.3%.

As for `NC1(C(=O)O)CCC1`, the Potency in test [4] and in [5] was > 46 µM (inactive) each time. The Potency result in [6], in [7], in test [9] and in test [11] was “inactive” in each case. Moreover, the activity change, negative = inhibition in [8] (at 57.5 µM (top of the series)) is 3.54% (inactive). In addition, the max response in [8] (setting [18]) was -18.5%; in test [8] (setting [19]), -13.7%.

Regarding `NC(N)=Nc1ccc(Cl)cc1`, the Potency entry in test [16], in test [6], in test [7], in test [17], in [9] and in [11] was “inactive” throughout. The Potency in test [4] and in test [5] was > 46 µM (inactive) in each case. The activity change, negative = inhibition in [8] (at 57.5 µM (top of the series)) was -3.61% (inactive). For the same compound, the max response in test [8] (setting [18]) is -0.36%; in test [8] (setting [19]), -4.97%.

Source of the values: PubChem BioAssay (NCATS).
